The nature of experiment [1]: qHTS assay to identify aromatase inhibitors - cell viability counter screen (AID 743084;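 further: cells stimulated with testosterone during compound exposure; nearly all actives have a fitted effect of over 55% in size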). (In general: qHTS replaces the single test concentration by a dilution series.)
The target in experiment [2] is Aryl hydrocarbon receptor (Homo sapiens) (UniProt P35869). As to the kind of experiment: qHTS assay to identify small molecule that activate the aryl hydrocarbon receptor (AhR) signaling pathway (AID 743085).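 Further: HG2L7.5c1 human HepG2 liver cells with stably integrated DRE-driven firefly reporter; series mostly up to about 70 µM; nearly all actives have a fitted effect of over 15% in size.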 In outline: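 Compounds were tested in HepG2 hepatocellular carcinoma cells harbouring a stably integrated luciferase gene under control of 20 DREs. Increased reporter signal after 24 h treatment at 37C was taken as AhR activation.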
Chain of Aryl hydrocarbon receptor (Homo sapiens) (P35869 whole entry, looked up): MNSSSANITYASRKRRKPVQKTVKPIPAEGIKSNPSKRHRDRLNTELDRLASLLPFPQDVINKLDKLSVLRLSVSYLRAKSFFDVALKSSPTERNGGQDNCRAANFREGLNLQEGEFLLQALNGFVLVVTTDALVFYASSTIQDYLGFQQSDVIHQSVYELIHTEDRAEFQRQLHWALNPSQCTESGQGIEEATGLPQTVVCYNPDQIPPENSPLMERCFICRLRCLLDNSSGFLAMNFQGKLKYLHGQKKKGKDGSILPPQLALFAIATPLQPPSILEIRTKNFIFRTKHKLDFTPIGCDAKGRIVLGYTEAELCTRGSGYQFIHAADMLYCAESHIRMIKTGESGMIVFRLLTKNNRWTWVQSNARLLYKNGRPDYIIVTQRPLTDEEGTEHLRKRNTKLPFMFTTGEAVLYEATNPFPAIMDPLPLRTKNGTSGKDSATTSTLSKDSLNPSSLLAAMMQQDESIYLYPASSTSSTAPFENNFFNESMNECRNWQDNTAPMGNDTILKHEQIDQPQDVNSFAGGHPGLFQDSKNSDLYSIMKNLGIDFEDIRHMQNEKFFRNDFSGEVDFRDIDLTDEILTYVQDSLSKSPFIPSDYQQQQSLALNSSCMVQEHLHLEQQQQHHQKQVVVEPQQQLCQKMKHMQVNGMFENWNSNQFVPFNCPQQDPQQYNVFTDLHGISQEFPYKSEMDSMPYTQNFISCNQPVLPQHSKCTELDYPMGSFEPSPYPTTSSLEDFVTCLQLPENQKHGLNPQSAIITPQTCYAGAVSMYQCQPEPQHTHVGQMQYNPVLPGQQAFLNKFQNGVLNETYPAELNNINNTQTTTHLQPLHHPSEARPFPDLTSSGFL

Experiment [3] deals with Peroxisome proliferator-activated receptor gamma (Homo sapiens) (UniProt P37231). In words: qHTS assay to identify small molecule agonists of the peroxisome proliferator-activated receptor gamma (PPARg) signaling pathway (AID 743094; active means well fitted activation curve with a large enough effect in the signal ratio in the repeat runs, not every such curve was filed as active; the % refers to the signal ratio; further: potency means the concentration at half of the fitted maximal effect). In a few lines: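 Cell-based bla reporter, HEK293H background, PPARg-driven UAS. Pre-incubation 5 h, 37C, 5% CO2. Compound 17 h, 37C. Substrate 1 h RT; fluorescence.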
Chain of Peroxisome proliferator-activated receptor gamma (Homo sapiens) (P37231 whole entry, looked up): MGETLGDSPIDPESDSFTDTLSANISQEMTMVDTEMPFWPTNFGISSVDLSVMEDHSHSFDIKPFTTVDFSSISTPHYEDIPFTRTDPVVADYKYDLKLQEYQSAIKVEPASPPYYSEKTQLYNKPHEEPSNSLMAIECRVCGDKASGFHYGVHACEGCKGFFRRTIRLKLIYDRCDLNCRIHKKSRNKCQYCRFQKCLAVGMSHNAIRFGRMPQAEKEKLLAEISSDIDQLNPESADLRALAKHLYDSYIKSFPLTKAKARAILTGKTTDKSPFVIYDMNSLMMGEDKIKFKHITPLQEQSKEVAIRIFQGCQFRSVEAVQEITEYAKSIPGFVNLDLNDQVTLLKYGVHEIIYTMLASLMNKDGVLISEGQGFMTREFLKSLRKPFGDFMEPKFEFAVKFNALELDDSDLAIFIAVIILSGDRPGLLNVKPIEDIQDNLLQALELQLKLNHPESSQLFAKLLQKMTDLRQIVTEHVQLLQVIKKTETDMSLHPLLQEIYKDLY

Experiment [4] is described as follows: qHTS assay to identify small molecule antagonists of the peroxisome proliferator-activated receptor gamma (PPARg) signaling pathway - cell viability counter screen (AID 743194). Further: nearly all actives have a fitted effect of over 55% in size. In outline: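 PPARg-UAS-bla HEK293H cells were plated, rested 5 h at 37 C, then treated with compounds plus rosiglitazone (50 nM final) for 17 h at 37 C; viability was then read by CellTiter-Glo luminescence after 30 min at room temperature.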

Experiment [5] in a line: qHTS assay for small molecule agonists of the antioxidant response element (ARE) signaling pathway (AID 743202; active means well fitted activation curve with a large enough effect in the signal ratio in the repeat runs, not every such curve was filed as active; the % refers to the signal ratio; further: potency means the concentration at half of the fitted maximal effect). In outline: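 Following a 16 h, 37 C exposure of reporter HepG2 cells (ARE-driven beta-lactamase, 2,000 cells/well) to compounds, FRET substrate was applied for 2 h at room temperature and fluorescence intensity recorded.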
Experiment [6] can be described thus: qHTS assay for small molecule activators of the heat shock response signaling pathway - cell viability counter screen (AID 743209). Further: nearly all actives have a fitted effect of over 50% in size. In a few lines: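 Same-well multiplex: after 2.5 h room-temperature incubation with LiveBLAzer B/G substrate and fluorescence reading, CellTiter-Glo reagent was added to HSE-bla HeLa cells that had received compound for 5 h at 37 C; luminescence read after 30 min.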

The nature of experiment [7]: qHTS assay for small molecule activators of the heat shock response signaling pathway (AID 743210; active means well fitted activation curve with a large enough effect in the signal ratio in the repeat runs, with a control signal flat, not every such curve was filed as active; the % refers to the signal ratio; further: series mostly up to about 63 µM). In outline:
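Heat shock element–beta-lactamase HeLa reporter cells; qHTS with compounds for 5 h at 37 C; detection by FRET substrate fluorescence after 2.5 h at RT.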

Experiment [8] is described as follows: qHTS assay to identify small molecule that activate the aryl hydrocarbon receptor (AhR) signaling pathway - cell viability counter screen (AID 743086). Further: nearly all actives have a fitted effect of over 45% in size. Further: potency means the concentration at half of the fitted maximal effect. In outline:
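HepG2-AhR-luc (HG2L7.5c1) cells, 4000/well, were preincubated 5 h at 37C, exposed to compound in qHTS format for 24 hr at 37C, then given CellTiter-Fluor for 30 min; viability was read as fluorescence in the reporter wells.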

Experiment [9] has as its target Peroxisome proliferator-activated receptor gamma (Homo sapiens) (UniProt P37231). As to the kind of experiment: qHTS assay to identify small molecule antagonists of the peroxisome proliferator-activated receptor gamma (PPARg) signaling pathway (AID 743191; calls by dose curve; further: nearly all actives have a fitted effect of over 30% in size; further: potency means the concentration at half of the fitted maximal effect). In a few lines: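 GeneBLAzer PPARg UAS-bla HEK293H cells carrying a UAS-driven beta-lactamase reporter were plated at 3000 cells/well, preincubated 5 h at 37C, then given compound for 17 h at 37C; LiveBLAzer B/G FRET substrate was read after 1 h at room temperature.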

Experiment [10] is described as follows: qHTS assay for small molecule agonists of the antioxidant response element (ARE) signaling pathway - cell viability counter screen (AID 743203; calls by dose curve; further: nearly all actives have a fitted effect of over 55% in size; further: potency means the concentration at half of the fitted maximal effect). In outline:
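Measured in the same wells as the beta-lactamase ARE reporter, this read-out is CellTiter-Glo luminescence from HepG2 ARE-bla cells given compounds for 16 hrs.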

Each structure is given as a SMILES string. Results filed as inconclusive are left out. Calls of active or inactive are those of the source. Unless noted, the call rests on the fitted dose curve; in most records, active means well fitted curve in the direction sought with a large enough effect in the repeat runs; inconclusive means weak or mixed curves; inactive means no such curve, though single readings can be large; an effect the other way counts as inactive or inconclusive.

Regarding `CC1=CC(O)CC(C)(C)C1` (centres undefined), the Potency result in experiment [1], in experiment [2], in experiment [3], in experiment [4], in experiment [5] and in [6] was “inactive” throughout. In experiment [7], the Potency entry was “inactive”.

On to `CCCOCCOCCO`, for which the Potency result in experiment [1], in experiment [8], in [3], in experiment [9], in experiment [4] and in [5] was “inactive” in each case. Moreover, the Potency result in experiment [10], in experiment [6] and in experiment [7] was “inactive” in each case.

For `CC(C)CCCCCOC(=O)CCCCC(=O)OCCCCCC(C)C`, the Potency result in experiment [1], in experiment [8], in [3], in experiment [9], in experiment [4] and in experiment [10] was “inactive” each time. For the same molecule, in [7], the Potency entry was “inactive”.

For `COc1cc2c(N3CCN(C(=O)Nc4ccc(OC(C)C)cc4)CC3)ncnc2cc1OCCCN1CCCCC1`, the Potency entry in [1], in experiment [3], in [9], in experiment [4] and in experiment [7] was “inactive” throughout. The Potency in experiment [8] is 23.7 µM (active).

`COc1ccc(CCC(=O)c2c(O)cc(O[C@@H]3O[C@H](CO)[C@@H](O)[C@H](O)[C@H]3O[C@@H]3O[C@@H](C)[C@H](O)[C@@H](O)[C@H]3O)cc2O)cc1O`: the Potency result in experiment [1], in experiment [8], in experiment [3], in [9], in experiment [4] and in experiment [5] was “inactive” throughout. In addition, the Potency entry in experiment [6] was “inactive”.

For `CCOC(=O)c1ccccc1C`, the Potency entry in experiment [1], in [8], in [3], in experiment [9], in experiment [4] and in experiment [6] was “inactive” each time. Besides, the Potency entry in experiment [7] was “inactive”.

Take `NC(=O)N(O)[C@@H]1C=C[C@H](Oc2cccc(Oc3ccc(F)cc3)c2)C1`: the Potency result in experiment [1], in experiment [2], in experiment [3], in [4] and in experiment [10] was “inactive” in each case. The Potency in experiment [5] is 17.2 µM (active).

With `O=[N+]([O-])c1cccc(S(=O)(=O)NCCNS(=O)(=O)c2cccc([N+](=O)[O-])c2)c1`, the Potency entry in experiment [1], in [2], in experiment [3], in experiment [9], in experiment [10] and in experiment [6] was “inactive” throughout. In experiment [7], the Potency result is “inactive”.

Consider `CC(N)CN` (centres undefined), for which the Potency entry in experiment [1], in experiment [2], in experiment [3], in experiment [4], in experiment [5] and in experiment [10] was “inactive” in each case. For the same molecule, in experiment [6], the Potency result was “inactive”.

Take `CCC(C)=O`: the Potency entry in experiment [1], in experiment [8], in experiment [3], in experiment [9], in [4] and in [5] was “inactive” throughout. In addition, the Potency entry in experiment [10], in [6] and in experiment [7] was “inactive” each time.

Take `O=C(c1ccc(O)cc1)c1ccc(Cl)cc1`: the Potency result in experiment [1], in [2], in experiment [3], in experiment [4], in experiment [10] and in experiment [6] was “inactive” throughout. Further, in experiment [7], the Potency entry was “inactive”.

Turning to `NC(=O)Cn1c(=O)cc(CCN2CCN(c3nccc4sccc34)CC2)c2ccc(F)cc21`, the Potency entry in experiment [1], in experiment [2], in experiment [3], in experiment [4], in [5] and in [10] was “inactive” each time.

In the case of `CCCc1c(OCCCOc2ccc(OCC(=O)O)cc2)ccc(C(C)=O)c1O`, the Potency result in experiment [1], in experiment [2], in [4], in experiment [5] and in experiment [7] was “inactive” throughout. For the same molecule, in experiment [3], the Potency was 0.275 µM (active).

Turning to `CCCCC(=O)O[C@]1(C(=O)CO)[C@@H](C)C[C@H]2[C@@H]3CCC4=CC(=O)C=C[C@]4(C)[C@@]3(F)[C@@H](O)C[C@@]21C`, the Potency entry in [1], in [3], in experiment [9], in [4], in experiment [10] and in [6] was “inactive” in each case. In addition, in experiment [7], the Potency result is “inactive”.

Turning to `Cc1cc(OI)c(C(C)C)cc1-c1cc(C(C)C)c(OI)cc1C`, the Potency entry in [1], in experiment [8], in experiment [4], in experiment [5], in [10] and in experiment [6] was “inactive” in each case.

`CSc1ccc(Oc2ccc(S(N)(=O)=O)cc2CN(C)C)cc1C`: the Potency entry in [1], in experiment [8], in [3], in experiment [4], in experiment [10] and in experiment [6] was “inactive” each time. The Potency result in [7] is “inactive”.

Consider `Nc1ccc(C(=O)OCCCOC(=O)c2ccc(N)cc2)cc1`, for which the Potency result in experiment [1], in experiment [8], in experiment [3], in experiment [10], in experiment [6] and in [7] was “inactive” throughout. Further, the Potency in [9] was 43.6 µM (active).

For `c1cc[c]([Bi]([c]2ccccc2)[c]2ccccc2)cc1`, the Potency entry in [1], in experiment [8], in experiment [4], in experiment [10] and in [6] was “inactive” each time.

For `C[C@@H]1C[C@H]2[C@@H]3CCC4=CC(=O)C=C[C@]4(C)[C@@]3(F)[C@@H](O)C[C@]2(C)[C@H]1C(=O)CO`, the Potency entry in experiment [1], in experiment [8], in [3], in [4], in experiment [10] and in experiment [7] was “inactive” in each case.

With `CC(C)=CC=O`, the Potency entry in experiment [1], in experiment [3], in experiment [5], in experiment [10] and in experiment [7] was “inactive” in each case.

Consider `O=C(O)Cc1ccc(-c2ccccc2)cc1`, for which the Potency result in experiment [1], in experiment [8], in [6] and in [7] was “inactive” throughout.

As to `CN1CCN(CCCN2c3ccccc3Sc3ccc(S(=O)(=O)N(C)C)cc32)CC1`, the Potency entry in experiment [1], in experiment [8] and in [7] was “inactive” each time. Besides, the Potency in experiment [10] is 26.6 µM (active).

For `CCOC(=O)[C@@H](C)Oc1ccc(Oc2nc3ccc(Cl)cc3o2)cc1`, the Potency entry in experiment [1], in experiment [8], in experiment [3], in experiment [4], in experiment [10] and in [6] was “inactive” in each case. Besides, the Potency entry in [7] is “inactive”.

As to `CCOC(=O)/C=C/C(=O)O`, the Potency result in [1], in experiment [8], in experiment [3], in experiment [4], in experiment [10] and in experiment [6] was “inactive” in each case. For the same molecule, the Potency result in experiment [7] was “inactive”. Besides, in experiment [5], the Potency is 9.69 µM (active).

`CCC(C)(O)CCC=C(C)C` (centres undefined): the Potency entry in experiment [1], in experiment [8], in [3], in experiment [9], in experiment [5] and in experiment [10] was “inactive” in each case. Further, the Potency entry in experiment [6] and in experiment [7] was “inactive” throughout.

For the molecule `OCC1CC=CCC1` (centres undefined), the Potency entry in [1], in experiment [8], in experiment [3], in experiment [4], in experiment [5] and in experiment [7] was “inactive” in each case.

As to `CCOC(=O)CC(=O)C(=O)OCC`, the Potency result in [2], in experiment [8], in [3], in experiment [4], in experiment [5] and in experiment [10] was “inactive” throughout. Besides, the Potency entry in [6] and in [7] was “inactive” in each case.

The values are drawn from PubChem BioAssay (Tox21).
